Laboratory results taken from PubChem BioAssay AID1159580 (chemical genetic matrix, 2015).
About 2,000 (36%) of roughly 5,500 compounds were called active. Inconclusive results (about 18%) are left out. No stated cut-off is given here; in the data, active means normalized growth mostly below about 0.91 (no sharp cut-off); inconclusive means no clear call, values can overlap the other calls; inactive means mostly above about 0.92. Some of the results follow.

Assay: chemical genetic growth profiling, strain panel (AID 1159580);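 further: tested at 20 µM; growth read once vehicle control cultures reached saturation at 30 °C; 1 = growth at the plate median or of vehicle wells; lower values mean less growth of the strain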
Settings: S. cerevisiae deletion strains, growth OD

Measured: normalized growth

Clc1cccc(Cl)c1C1CC(c2ccccc2)=Nc2ccccc2S1 (stereo unspecified)
inactive: locus YAR019C, strain CDC15, hits give low values 0.986 | locus YBL105C, strain PKC1, hits give low values 0.986 | locus YBR135W, strain CKS1, hits give low values 0.993 | locus YBR136W, strain MEC1, hits give low values 0.962 | locus YBR160W, strain CDC28, hits give low values 0.988 | locus YDL017W, strain CDC7, hits give low values 0.98 | locus YDL028C, strain MPS1, hits give low values 0.99 | locus YDL101C, strain DUN1, hits give low values 0.984 | locus YDL108W, strain KIN28, hits give low values 0.989 | locus YDL132W, strain cdc53, hits give low values 0.994 | locus YDL214C, strain PRR2, hits give low values 0.978 | locus YDR052C, strain DBF4, hits give low values 0.982 | locus YDR054C, strain cdc34, hits give low values 0.978 | locus YDR226W, strain ADK1, hits give low values 0.982 | locus YDR477W, strain SNF1, hits give low values 0.979 | locus YER123W, strain YCK3, hits give low values 0.981 | locus YER133W, strain GLC7, hits give low values 0.981 | locus YFL009W, strain cdc4, hits give low values 0.989 | locus YFL029C, strain CAK1, hits give low values 0.98 | locus YFR003C, strain YPI1, hits give low values 0.989 | locus YFR019W, strain FAB1, hits give low values 0.986 | locus YFR028C, strain CDC14, hits give low values 0.985 | locus YGR040W, strain KSS1, hits give low values 0.967 | locus YGR052W, strain FMP48, hits give low values 1.07 | locus YGR092W, strain DBF2, hits give low values 0.989 | locus YHR030C, strain SLT2, hits give low values 0.987 | locus YHR079C, strain IRE1, hits give low values 0.992 | locus YHR082C, strain KSP1, hits give low values 1.02 | locus YHR205W, strain SCH9, hits give low values 0.936 | locus YIL147C, strain SLN1, hits give low values 0.981 | locus YJL095W, strain BCK1, hits give low values 1 | locus YJL128C, strain PBS2, hits give low values 0.958 | locus YJL157C, strain FAR1, hits give low values 0.988 | locus YJR016C, strain ILV3, hits give low values 0.992 | locus YJR066W, strain TOR1 (second series), hits give low values 0.95 | locus YJR066W, strain TOR1, hits give low values 0.991 | locus YKL048C, strain ELM1, hits give low values 0.982 | locus YKL067W, strain YNK1, hits give low values 0.974 | locus YKL101W, strain HSL1, hits give low values 0.966 | locus YKL193C, strain SDS22, hits give low values 0.991 | locus YKL203C, strain TOR2, hits give low values 1.02 | locus YLR113W, strain HOG1, hits give low values 0.93 | locus YLR133W, strain CKI1, hits give low values 0.977 | locus YLR403W, strain SFP1, hits give low values 0.973 | locus YML070W, strain DAK1, hits give low values 0.981 | locus YMR001C, strain CDC5, hits give low values 0.986 | locus YMR205C, strain PFK2 (second series), hits give low values 0.979 | locus YMR277W, strain FCP1, hits give low values 0.991 | locus YNL006W, strain LST8, hits give low values 0.995 | locus YNL020C, strain ARK1, hits give low values 0.985 | locus YNL161W, strain CBK1, hits give low values 0.981 | locus YNL183C, strain NPR1, hits give low values 0.997 | locus YNL207W, strain RIO2, hits give low values 0.985 | locus YNL222W, strain SSU72, hits give low values 0.995 | locus YNL307C, strain MCK1 (second series), hits give low values 0.999 | locus YOL078W, strain AVO1, hits give low values 0.99 | locus YOL136C, strain PFK27, hits give low values 0.973 | locus YOR061W, strain CKA2, hits give low values 0.978 | locus YOR119C, strain RIO1, hits give low values 0.997 | locus YOR231W, strain MKK1, hits give low values 0.988 | locus YOR329C, strain SCD5, hits give low values 0.978 | locus YPL031C, strain PHO85, hits give low values 0.982 | locus YPL153C, strain RAD53, hits give low values 0.982 | locus YPL204W, strain HRR25, hits give low values 0.99 | locus YPL209C, strain IPL1, hits give low values 0.988 | locus YPL256C, strain CLN2, hits give low values 0.947 | locus YPR025C, strain CCL1, hits give low values 0.987 | locus YPR106W, strain ISR1, hits give low values 0.981 | locus YPR111W, strain DBF20, hits give low values 0.983 | strain NNK1, hits give low values 0.99 | strain TSCII, hits give low values 0.986
